Assay [1] deals with MCC-13. The assay is described as follows: qHTS assay to identify novel small-molecules to repurpose for Merkel cell carcinoma treatment (AID 1296009). Also: nearly all actives have a fitted effect of over 60% in size. Particulars: MCC and control cell lines, CellTiter-Glo viability, 72 h; series mostly up to 46 µM. The essentials: (§1)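 After compound transfer in DMSO, plates were kept 72 hr at 37 degree celsius. Luminescent ATP signal from CellTiter-Glo served as viability measure, normalized against DMSO and no-cell controls.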
(qHTS replaces the single test concentration by a dilution series.)

Assay [2] deals with C33A. Nature of the assay: Primary qHTS to identify gynecologic anti-cancer compounds using libraries of approved drugs and bioactive compounds (AID 1345084). Also: nearly all actives have a fitted effect of over 55% in size. Particulars: Gynecologic cancer cell panel viability, ATPlite luminescence, 48 h; series mostly up to 57.5 µM. The essentials:
(§2)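 Cells, 1,000 per well, were allowed to settle for 16 h at 37 C before compound addition. Five concentrations were tested for 48 h, and viability was read by ATPlite luminescence after 15 min at room temperature.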

The test system of assay [3] is CASKI. The description is as above. Particulars: Gynecologic cancer cell panel viability, ATPlite luminescence, 48 h; series mostly up to 57.5 µM. The procedure, abridged:
as §2
On the technique in general: ATP-based viability assays read luminescence as a measure of living cells.

The subject of assay [4] is Es-2. The description is as above. Particulars: Gynecologic cancer cell panel viability, ATPlite luminescence, 48 h; series mostly up to 57.5 µM. The essentials:
as §2

The test system of assay [5] is HeLa. The assay is described as above. The note with it: Gynecologic cancer cell panel viability, ATPlite luminescence, 48 h; series mostly up to 57.5 µM. The essentials:
as §2

Assay [6] deals with Hek293T. The description is as above. The note with it: Gynecologic cancer cell panel viability, ATPlite luminescence, 48 h, control line for the selectivity index; series mostly up to 57.5 µM. The procedure, abridged:
as §2

Assay [7] has as its system OV90. Described as above. Particulars: Gynecologic cancer cell panel viability, ATPlite luminescence, 48 h; series mostly up to 57.5 µM. The essentials:
as §2

Assay [8] concerns PA-1. Described as above. Particulars: Gynecologic cancer cell panel viability, ATPlite luminescence, 48 h; series mostly up to 57.5 µM. The procedure, abridged: as §2
For assay [9], the system named is SKOV3. The description is as above. The note with it: Gynecologic cancer cell panel viability, ATPlite luminescence, 48 h; series mostly up to 57.5 µM. The essentials: as §2
For assay [10], the system named is Tov112D. The assay is described as above. The note with it: Gynecologic cancer cell panel viability, ATPlite luminescence, 48 h; series mostly up to 57.5 µM. The procedure, abridged: as §2
The subject of assay [11] is MKL-1. The assay is described as follows: qHTS assay to identify novel small-molecules to repurpose for Merkel cell carcinoma treatment (AID 1296009). Also: nearly all actives have a fitted effect of over 60% in size. Particulars: MCC and control cell lines, CellTiter-Glo viability, 72 h; series mostly up to 46 µM. The essentials:
as §1

For assay [12], the system named is MKL-2. The description is as above. The note with it: MCC and control cell lines, CellTiter-Glo viability, 72 h; series mostly up to 46 µM. The essentials: as §1
Assay [13] deals with NIH3T3. The assay is described as above. The note with it: MCC and control cell lines, CellTiter-Glo viability, 72 h; at 44.8 µM (top of the series) unless noted. The procedure, abridged:
as §1

In assay [14] the test system is UISO. The description is as above. Particulars: MCC and control cell lines, CellTiter-Glo viability, 72 h; series mostly up to 46 µM. The essentials: as §1
The test system of assay [15] is WaGa. The assay is described as above. Particulars: MCC and control cell lines, CellTiter-Glo viability, 72 h; series mostly up to 46 µM. The procedure, abridged:
as §1

Assay [16] concerns CAOV3. The assay is described as follows: Primary qHTS to identify gynecologic anti-cancer compounds using libraries of approved drugs and bioactive compounds (AID 1345084). Also: nearly all actives have a fitted effect of over 55% in size. Particulars: Gynecologic cancer cell panel viability, ATPlite luminescence, 48 h; series mostly up to 57.5 µM. The essentials:
as §2

Assay [17] concerns JEG-3. Described as above. The note with it: Gynecologic cancer cell panel viability, ATPlite luminescence, 48 h; series mostly up to 57.5 µM. The essentials: as §2
Assay [18] has as its system Tov-21-G. The description is as above. Particulars: Gynecologic cancer cell panel viability, ATPlite luminescence, 48 h; series mostly up to 57.5 µM. The essentials: as §2
Assay [19] has as its system MCC-26. Nature of the assay: qHTS assay to identify novel small-molecules to repurpose for Merkel cell carcinoma treatment (AID 1296009). Also: nearly all actives have a fitted effect of over 60% in size. Particulars: MCC and control cell lines, CellTiter-Glo viability, 72 h; series mostly up to 46 µM. The essentials: as §1

SMILES strings stand for the structures. Inconclusive results are not listed. A number with no mark means an inactive call. The source made the active and inactive calls. Calls follow the shape of the dose curve; as a rule, active = well fitted curve in the direction sought with a large enough effect; inconclusive = small, poorly fitted or top-dose-only effect, or another doubt; inactive = no such curve, though single readings can be large; an effect the other way counts as inactive or inconclusive.
% is scaled to controls: 0 for no effect and ±100 for the full control effect; potency is read from the fitted curve at half-maximal effect.

Turning to `COC(=O)[C@H]1[C@H]2C[C@@H]3c4[nH]c5cc(OC)ccc5c4CCN3C[C@H]2C[C@@H](OC(=O)/C=C/c2ccc(O)c(OC)c2)[C@@H]1OC`, the Potency result in assay [1], in assay [2], in [3], in [4], in [5] and in [6] was “inactive” throughout. In addition, the Potency entry in assay [8] and in assay [10] was “inactive” in each case. For the same compound, the Potency in [7] was 31.6 µM (active); in assay [9], 35.5 µM (active).
For `COc1cc(S(N)(=O)=O)cc(C(=O)O)c1OC`, the Potency result in assay [1], in assay [11], in [12], in assay [14], in assay [15] and in assay [2] was “inactive” throughout. The Potency result in assay [16], in assay [3], in assay [4], in [5], in assay [6] and in assay [17] was “inactive” throughout. In addition, the Potency result in assay [7], in assay [8], in assay [9], in [18] and in [10] was “inactive” throughout. The compound was classed as inactive in [13].
On to `Nc1c2ccccc2nc2ccccc12`, for which the Potency is 18.8 µM (active) in assay [1]; 3.35 µM (active) in assay [11]; 14.1 µM (active) in [4]; 8.91 µM (active) in assay [6]; 28.2 µM (active) in assay [7]; 14.1 µM (active) in [18].
As to `CCOC(=O)C1=C(C)NC(C)=C(C(=O)OCC)C1c1ccccc1/C=C/C(=O)OC(C)(C)C`, the Potency result in [19], in assay [4], in assay [5], in assay [6], in assay [17] and in [7] was “inactive” throughout. Besides, the Potency entry in assay [8], in assay [18] and in [10] was “inactive” in each case. For the same compound, the Potency in assay [11] was 26.6 µM (active); in assay [12], 21.1 µM (active); in [14] it was 26.6 µM (active); in [15], 23.7 µM (active).
Consider `C/C(=C(/OCCOc1ccc(Cl)cc1)c1ccc(Cl)cc1Cl)n1ccnc1`, for which the Potency result in assay [1], in [19], in assay [11], in [2], in [3] and in [4] was “inactive” each time. In addition, the Potency entry in assay [5], in [6], in [17], in assay [7], in assay [8] and in [9] was “inactive” each time. Further, the Potency result in assay [18] and in assay [10] was “inactive” each time.
As to `Cc1nc(N)nc(N)c1-c1ccc(Cl)c(Cl)c1`, the Potency entry in assay [19], in assay [12], in assay [16] and in [9] was “inactive” in each case. The Potency in assay [2] is 0.447 µM (active); in [3], 1.41 µM (active); in [4] it was 1 µM (active); in assay [5], 11.2 µM (active); in [6] it was 1.58 µM (active); in assay [17], 11.2 µM (active). Besides, the Potency is 0.891 µM (active) in assay [7], 3.16 µM (active) in assay [8], 0.794 µM (active) in assay [18] and 3.55 µM (active) in [10].
With `CC(=O)OC/C=C(C)/C=C/C=C(C)/C=C/C1=C(C)CCCC1(C)C`, the Potency entry in [1], in assay [19], in assay [14], in assay [2], in assay [3] and in assay [4] was “inactive” throughout. Also, the Potency result in [5], in assay [6], in assay [17], in assay [7], in [8] and in [9] was “inactive” in each case. Besides, the Potency result in assay [18] and in [10] was “inactive” each time. Besides, in [12], the Potency was 3.76 µM (active).
`CCCC(=O)O[C@]1(C(=O)CCl)[C@@H](C)C[C@H]2[C@@H]3CCC4=CC(=O)C=C[C@]4(C)[C@@]3(F)C(=O)C[C@@]21C`: the Potency result in assay [1], in [19], in assay [2], in [3], in assay [4] and in assay [5] was “inactive” throughout. The Potency entry in assay [17], in assay [7], in assay [8], in assay [18] and in [10] was “inactive” each time.
For the compound `Brc1ccc([C@H]2CN3CCSC3=N2)cc1`, the call in [13] was inactive. Also, the Potency entry in assay [2], in assay [3], in assay [4], in [5], in [6] and in [17] was “inactive” each time. Moreover, the Potency entry in assay [7], in [8], in assay [9], in assay [18] and in [10] was “inactive” in each case.
Take `O=C1CC[C@H](C(=O)N2CCCCC2)N1`: the Potency entry in [2], in assay [16], in assay [3], in assay [4], in assay [5] and in assay [6] was “inactive” in each case. In addition, the Potency result in assay [17], in assay [7], in [8], in assay [9], in assay [18] and in assay [10] was “inactive” throughout.
Turning to `COc1ccc(-n2nc(CCC(=O)N(C)O)cc2-c2ccc(Cl)cc2)cc1`, the Potency result in assay [19], in [2], in assay [16], in [3], in [5] and in assay [6] was “inactive” in each case. Further, in assay [10], the Potency entry was “inactive”. The Potency is 21.1 µM (active) in [12] and 31.6 µM (active) in assay [9].
Regarding `CCN(CC)CCOc1ccc(/C(=C(\Cl)c2ccccc2)c2ccccc2)cc1`, the figures for the Potency in assay [11], in assay [15] and in [7] were 23.7 µM (active), 26.6 µM (active) and 14.1 µM (active), respectively. The Potency result in [3], in assay [5], in assay [17] and in [10] was “inactive” in each case.
As to `CC(COc1ccccc1)NN` (centres undefined), the Potency entry in assay [2], in assay [3], in [4], in assay [5], in assay [6] and in assay [17] was “inactive” throughout. Moreover, the Potency result in assay [7], in [8], in assay [9], in assay [18] and in assay [10] was “inactive” in each case.
With `Cc1cc(OCCOCC[N+](C)(C)Cc2ccccc2)ccc1C(C)(C)CC(C)(C)C`, the Potency in assay [14] was 4.22 µM (active). The Potency entry in [4], in assay [5], in assay [17] and in assay [18] was “inactive” each time.
In the case of `CC(=O)Oc1ccc(C2(c3ccc(OC(C)=O)cc3)Oc3ccccc3NC2=O)cc1`, the Potency entry in assay [11], in [12] and in [2] was “inactive” in each case. Further, the results for the Potency in assay [8] and in [18] were 31.6 µM (active) and 22.4 µM (active), respectively.
For the compound `N[C@@H](Cn1ccc(=O)c(O)c1)C(=O)O`, the activity change, negative = cytotoxicity was 19.3% [at 6.55 µM] in [2]; 1.33% [at 6.55 µM] in assay [3]; 4.8% [at 6.55 µM] in [4]; -0.102% [at 6.55 µM] in assay [5]; -0.477% [at 6.55 µM] in assay [6]; 1.6% [at 6.55 µM] in [17]. Further, the activity change, negative = cytotoxicity was 12.3% [at 6.55 µM] in assay [7]; 16.1% [at 6.55 µM] in assay [8]; 23.2% [at 6.55 µM] in assay [9]; -4.16% [at 6.55 µM] in [18]; 12.5% [at 6.55 µM] in assay [10].
Consider `COC(=O)C1=CO[C@@H](O)[C@@H]2C(CO)=CC[C@H]12`, for which the Potency entry in assay [2], in assay [3], in assay [4], in assay [5], in assay [6] and in assay [17] was “inactive” each time. The Potency entry in assay [7], in assay [8], in assay [9], in [18] and in assay [10] was “inactive” each time.

The values are drawn from PubChem BioAssay (NCATS).
